From PubChem BioAssay AID2599 (Sanford-Burnham Center for Chemical Genomics, 2010)
Screen size: about 330,000 compounds; about 5,800 (1.8%) were called active. This excerpt belongs to a sample that is enriched for actives. Values without a mark were called inactive.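 The calls were made as follows: active = inhibition above about 50% at the single tested dose (limit read from the data); inactive = the rest.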

What follows are compounds tested against Sentrin-specific protease 6 (Homo sapiens) (UniProt Q9GZR1) (assay: SENP6 protease inhibitors, primary screen, biochemical, luminescence, uHTS (AID 2599;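 also: plate controls were DMSO wells with enzyme for no effect and DMSO wells lacking enzyme for full effect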)). Conditions: Recombinant SENP6 catalytic domain, aminoluciferin luminescence; at 10 µM; hits give high values.
Chain of Sentrin-specific protease 6 (Homo sapiens) (Q9GZR1 628-1112 limits assumed): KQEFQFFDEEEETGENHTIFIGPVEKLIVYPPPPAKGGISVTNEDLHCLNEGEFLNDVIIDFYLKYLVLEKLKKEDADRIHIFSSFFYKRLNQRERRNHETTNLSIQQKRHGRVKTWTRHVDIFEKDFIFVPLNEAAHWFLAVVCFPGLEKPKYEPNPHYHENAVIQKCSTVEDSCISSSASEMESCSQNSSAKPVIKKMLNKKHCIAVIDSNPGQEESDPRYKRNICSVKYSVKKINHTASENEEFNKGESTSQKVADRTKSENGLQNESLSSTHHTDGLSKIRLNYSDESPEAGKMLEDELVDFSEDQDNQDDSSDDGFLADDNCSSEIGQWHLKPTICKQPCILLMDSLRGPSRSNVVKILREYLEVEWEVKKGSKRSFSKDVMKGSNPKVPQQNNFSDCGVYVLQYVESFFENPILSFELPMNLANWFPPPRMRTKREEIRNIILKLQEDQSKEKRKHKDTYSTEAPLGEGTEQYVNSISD

| Structure (SMILES) | inhibition |
| --- | --- |
| CCOc1cnc(C(=O)NNC(=O)c2ccccc2Br)o1 | -9.25% |
| Cc1cc(NC(=O)c2ccc(F)cc2)ccc1NC(=O)c1ccco1 | 43.7% |
| Cc1cccc(NC(=O)c2ccc3ccccc3n2)n1 | 77.2% (active) |
| COc1ccccc1N=Cc1c(O)c2ccccc2oc1=O | 81% (active) |
| Cn1cccc1C(=O)OCC(=O)c1ccc(Br)s1 | 80.6% (active) |
| COc1ccc(CNC(=O)COC(=O)c2c(C)nn(-c3ccccc3)c2C)cc1OC | -8.11% |
| CN(C(=O)c1cc2c(=O)n3ccccc3nc2s1)C1CCCCC1 | -20.3% |
| CCS(=O)(=O)c1ccc(C(=O)NC)c(Cl)c1Cl | 5.83% |
| O=C(NCC(c1ccco1)N1CCc2ccccc2C1)c1ccccc1Cl (configuration not stated) | -27.1% |
| CCOC(=O)c1cccnc1NC(=O)c1ccncc1 | -2.78% |
| CCOC(=O)c1cnc(COc2ccccc2Cl)[nH]c1=O | -27.6% |
| CC(NC(=O)Nc1cccc([N+](=O)[O-])c1)c1ccc2c(c1)OCO2 (configuration not stated) | -3.48% |
| COC(=O)c1ccc(/C=C/c2c(-c3ccc(OC)cc3)sc3ccccc23)cc1 | 17.2% |
| COC(=O)c1cccc(C(=O)N2CCCC(Nc3ccc4c(c3)OCCO4)C2)c1 (configuration not stated) | 8.68% |
| CCn1nccc1C(=O)Nc1ccc(S(=O)(=O)NC23CC4CC(CC(C4)C2)C3)cc1 | 1.42% |
| O=c1c(-c2ccccc2Cl)c[nH]n1-c1ccccc1 | 5.63% |
| CC(=O)c1c(C)[nH]c(C(=O)OCC(=O)NCCC(C)C)c1C | -9.8% |
| Cc1ccc(NS(=O)(=O)c2ccc(-c3coc(C)n3)cc2)c(C)c1 | -4.93% |
| CCCc1ccc(OCc2ccc(C(=O)N/N=C/c3cccc([N+](=O)[O-])c3)o2)c(OC)c1 | -3.27% |
| CCc1cccc(NC(=O)COC(=O)C2CCN(c3ccc(C(F)(F)F)cn3)CC2)c1 | 33.7% |
| CC(=O)Nc1ccc(OCCC[n+]2cccc(C(=O)[O-])c2)cc1 | -17.4% |
| O=C(OCC(=O)N1CCCC1)c1ccco1 | -23.3% |
| COc1ccc(CCC(C)N2CCc3ccccc3C2)cc1 (configuration not stated) | -16.3% |
| CCOC(=O)c1c(/N=C/c2cc(C)ccc2O)sc2c1CCC2 | 6.68% |
| Cc1oc2c(c1C(=O)N1CCOCC1)C(=O)c1ccccc1C2=O | 68.9% (active) |
| COc1cc(/C=N/Nc2nn3cnnc3c3ccccc23)cc(OC)c1OC | 2.31% |
| C/C(=N\NC(=O)CC(C)C)c1c(C(F)(F)F)[nH]n(-c2nc3ccccc3s2)c1=O | 98% (active) |
